From paper PMC5540273 (PLoS ONE, 2017) come the findings set out here.
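Further: KINOMEscan kinase panel screen.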

For this assay, the system named is BMPR1B. The settings on record: concentration: 1 μM,replicates: in singlicate; n = 1.
In the case of `OCCn1cc(-c2cnc3nnn(Cc4ccc5ncccc5c4)c3n2)cn1`, the “%Inh” value was determined as 0%.

For `CCN1CCN(CCCC(=O)Nc2n[nH]c3nc(-c4ccc(O)cc4)c(Br)cc23)CC1` [SB-731579], the “%Inh” value was determined as 15%.

On to `C[C@@H]1CNc2c(sc3ccc4nc(-c5ccncc5)ccc4c23)C(=O)N1`, for which the “%Inh” value was determined as 7%.

On to `COc1cccc(CNC(=O)NC2CCN(c3ccnc(Nc4cc(OC)c(OC)c(OC)c4)n3)C2)c1` (stereo not shown) [GSK1379765], for which the “%Inh” value was found to be 0%.

In the case of `CCn1c(-c2nonc2N)nc2cncc(CNC3CCNCC3)c21.Cl` [SB-747651], the “%Inh” value was found to be 0%.

On to `O=C(NCC1CC1)c1ccc(-c2cc(C(=O)NC3CC3)ccc2F)cc1` [GW810445], for which the “%Inh” value is reported as 0%.

`COc1cccc(OC)c1C(=O)Nc1cccc(-c2nn3ccccc3c2-c2ccnc(Nc3cccc(F)c3)n2)c1` [GSK361065]: the “%Inh” value is 21%.

With `Cn1cc(-c2cccc3c(N)c(C(N)=O)nnc23)cn1`, the “%Inh” value came out at 21%.

Consider `CC(C)S(=O)(=O)N1CCN(Cc2ccc3c(c2)nc(NC(=O)c2ccsc2)n3C[C@H](O)c2ccccc2)CC1` [GW635815], for which the “%Inh” value is on record as 0%.

`Cc1ccc(CC(=O)N2CCc3cc(-c4cn(C)c5ncnc(N)c45)ccc32)cc1` [GSK2634758]: the “%Inh” value was 0%.

On to `CCn1c(-c2nonc2N)nc2cncc(Br)c21` [SB-738004], for which the “%Inh” value is listed as 17%.

For the compound `O=C(Nc1ccccc1)c1cccc(Oc2ccc3nccn3n2)c1`, the “%Inh” value was 14%.

As for `COC(=O)Nc1nc2cc(Oc3ccc(NC(=O)Nc4cc(C(F)(F)F)ccc4Cl)cc3)ccc2[nH]1.Cl` [GW697465], the “%Inh” value was 0%.

For the compound `O=C1NCCc2[nH]c(-c3ccncc3)cc21`, the “%Inh” value amounted to 92.9%.

For `CNC(=O)c1ccccc1Nc1nc(Nc2cccc(CS(C)(=O)=O)c2)ncc1C.O=CO` [GSK1520489], the “%Inh” value amounted to 99.9%.

For the compound `O=C(Nc1cccc(Oc2ccc3nccn3n2)c1)Nc1cccc(C(F)(F)F)c1`, the “%Inh” value is 0%.

In the case of `COc1ccc(Nc2nccc(N3CCC(NC(=O)c4cccc(C#N)c4)C3)n2)cc1` (stereo not shown) [GSK1379730], the “%Inh” value is reported as 0%.

`COc1cc2nccc(Nc3ccc(Oc4ccccc4)cc3)c2cc1OC.Cl` [GI261656]: the “%Inh” value was 0%.

For `C[C@@H](Oc1cc(-n2cnc3ccc(-c4ccncc4)cc32)sc1C(N)=O)c1ccccc1Cl` [GSK483724], the “%Inh” value turned out to be 0%.

Regarding `CC(=O)Nc1ccc(-c2cc3ncnc(SCC(=O)O)c3s2)cc1`, the “%Inh” value stood at 0%.

As to `NC(=O)c1ccc(-c2cc3ncnc(SCC(=O)O)c3s2)cc1`, the “%Inh” value was found to be 1%.

With `COc1cc(Nc2nccc(N3CCC(NC(=O)c4cccc(C#N)c4)C3)n2)cc(OC)c1OC` (stereo not shown) [GSK1379751], the “%Inh” value turned out to be 2%.

With `Cn1ccc2ncnc(Oc3ccc(NC(=O)Nc4cc(C(C)(C)C)on4)c(Cl)c3)c21`, the “%Inh” value came out at 16%.

Regarding `Cn1ccc2ncnc(Oc3ccc(NC(=O)Nc4cccc(C(F)(F)F)c4)c(F)c3)c21`, the “%Inh” value is 0%.

For the compound `CC(=O)Nc1nc2cnc(Nc3cc(NC(=O)c4cccc(CC(C)(C)C#N)c4)ccc3C)nc2s1`, the “%Inh” value worked out at 2%.

Consider `c1ccc(Oc2ccc(Nc3ccnc4ccc(-c5ccccn5)cc34)cc2)cc1` [GW407034], for which the “%Inh” value was found to be 0%.

For the compound `COC(=O)c1cccc(NC(=O)NC2CCN(c3ccnc(Nc4cc(OC)c(OC)c(OC)c4)n3)C2)c1` (stereo not shown) [GSK1379767], the “%Inh” value is 0%.

With `Cc1cccc(-c2nc(Nc3ccncc3)c3sccc3n2)n1` [GW869641], the “%Inh” value came to 82%.

With `CC(=O)c1c(-c2ccncc2)[nH]c(-c2ccncc2)c1C` [GW493036], the “%Inh” value was found to be 0%.

Turning to `Cc1nnc(-c2ccc3occ(-c4ccc(S(C)=O)cc4)c3n2)o1` (stereo not shown), the “%Inh” value was determined as 0%.

Take `Cc1ccc2c(-c3ccnc(Nc4ccc(C(F)(F)F)cc4)n3)cnn2n1` [GW819776]: the “%Inh” value worked out at 0%.

For `Cn1ccc2ncnc(Oc3ccc(NC(=O)Nc4cncc(C(F)(F)F)c4)c(Cl)c3)c21`, the “%Inh” value is reported as 0%.

Take `Cl.Nc1n[nH]c2cc(-c3ccccn3)ccc12` [GSK2189892]: the “%Inh” value worked out at 0%.

Regarding `C[C@@H](Oc1cc(-n2cnc3cc(-c4cnn(C)c4)ccc32)sc1C(N)=O)c1ccccc1Cl` [GSK580432], the “%Inh” value was found to be 0%.

Take `CN1CCN(CCCNc2nccc(-c3c(-c4ccc(F)cc4)nn4cc(C(N)=O)ccc34)n2)CC1` [GW622475]: the “%Inh” value is listed as 37%.

Turning to `O=C(Nc1n[nH]c2cc(-c3ccco3)ccc12)C1CC1` [SB-737447], the “%Inh” value was determined as 14%.

As for `NC(=O)Nc1sc(-c2ccc(F)cc2)cc1C(N)=O` [GW789449], the “%Inh” value came out at 11%.
